Tau fibril FP = blocks human tau fibril formation measured by polarization | P10636 | K18 P301L tau heparin fibrillization, Alexa594 FP, 6 h | Potency, µM (highest dose often 57.7 µM), without a hit: at the top dose activity, negative = inhibition, most hits filed as inhibitors | 280,000 compounds, 0.39% hits | AID 1468; also: potency is read from the fitted curve at half-maximal effect; nearly all actives have a fitted effect of over 55% in size
Target sequence (P10636 561-689 P618L limits assumed): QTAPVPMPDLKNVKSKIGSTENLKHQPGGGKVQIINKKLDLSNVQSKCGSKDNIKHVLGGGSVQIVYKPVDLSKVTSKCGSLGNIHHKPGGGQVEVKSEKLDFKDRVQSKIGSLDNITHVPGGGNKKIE
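Heparin (20 uM) drove fibril formation of recombinant tau K18 P301L, 15 uM unlabeled with 0.24 uM Alexa 594 label, for 6 hr at 37 C in 100 mM sodium acetate pH 7. Fluorescence polarization (555/632 nm) read 1 hr after 30 uM ThT.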
Tau fibril ThT = blocks human tau fibril formation measured by thioflavin T. P10636. recombinant tau K18 P301L, heparin-induced fibrillization, ThT fluorescence. Potency, µM (doses to about 57.4 µM), for inactives: at the highest dose activity, negative = inhibition, hits mostly inhibitors. 270,000 compounds, 2.1% hits; also: potency is read from the fitted curve at half-maximal effect; nearly all actives have a fitted effect of over 55% in size
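Fibril formation assay: tau K18 P301L at 15 uM with trace Alexa 594 label, heparin inducer 20 uM, pH 7 sodium acetate buffer, 37 C for 6 hr; endpoint ThT signal.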
Sfp PPTase inh = Sfp phosphopantetheinyl transferase inhibition | Q9F4F7 | Potency, µM, without a hit: largest response in the series, negative = inhibition, hits mostly inhibitors | Biochemical Sfp PPTase activity, qHTS | 310,000 compounds, 3.5% hits;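 also: the enzyme is Sfp with the accession as filed and its product quenches rhodamine fluorescence; potency is read from the fitted curve at half-maximal effect; 0% = enzyme reaction without inhibitor and -100% = no enzyme wells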
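With Hepes-Na pH 7.6 buffer containing 10 mM MgCl2, Sfp (15 nM) modified BHQ-2-YbbR (12.5 uM) using rhodamine-CoA (5 uM). Two reads 30 minutes apart at 525/598 nm yielded each well's rate.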
Coupling enz = inhibits coupling enzyme system, counter-screen for aldolase hits; coupling enzyme system counterscreen, AmpLite Red fluorescence; activity change, negative = inhibition, % at 58.2 µM, hits read low; 290,000 compounds, 0.67% hits; AID 2472; in the data active = activity change below about -30%
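Compounds tested against the coupling enzymes alone at 57.5 uM final; readout was AmpLite Red fluorescence (525/598 nm) after 20 min at RT.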
Tau fluor counter = counter-screen for tau fibril formation inhibitors | tau K18 P301L (four-repeat tau fragment) Alexa594 fluorescence, heparin fibrillization | Potency, µM (top dose mostly 57.7 µM), for the others: at the top dose activity change, negative = decrease | 280,000 compounds, 0.93% hits; also: potency is read from the fitted curve at half-maximal effect; nearly all actives have a fitted effect of over 55% in size
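Human K18 P301L tau (15 uM unlabeled plus 0.24 uM Alexa 594-labeled, final) in 100 mM sodium acetate pH 7 was mixed with compound and 20 uM heparin and incubated 6 hr at 37 C.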
G9a block = G9a (human) methyltransferase inhibition; Potency, µM (highest dose often 102 µM), without a hit: top-dose activity, negative = inhibition, most hits filed as inhibitors; G9a H3K9 monomethylation, AlphaScreen, 2 h; 350,000 compounds, 8.8% hits; also: potency is read from the fitted curve at half-maximal effect; nearly all actives have a fitted effect of over 75% in size
Target sequence (Q96KQ7 913-1193 limits assumed): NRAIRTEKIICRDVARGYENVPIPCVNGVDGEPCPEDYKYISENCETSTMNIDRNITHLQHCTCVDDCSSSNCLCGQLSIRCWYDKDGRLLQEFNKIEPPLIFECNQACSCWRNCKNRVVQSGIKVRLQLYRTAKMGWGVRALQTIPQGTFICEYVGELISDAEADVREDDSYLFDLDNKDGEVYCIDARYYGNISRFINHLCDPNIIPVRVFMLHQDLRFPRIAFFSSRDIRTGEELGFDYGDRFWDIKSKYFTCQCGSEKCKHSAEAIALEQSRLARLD
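Signal arises when biotinylated H3K9 peptide, once monomethylated, bridges streptavidin donor and antibody-captured acceptor beads. Enzyme at 20 nM was preincubated 15 min with test compounds; peptide 500 nM and SAM 20 uM then reacted for 2 h.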
Starred values were filed as active, the others as inactive; [ ] = remark or other dose. Shown are actives, neighbours in structure and some others; about 11% of the full set was active somewhere. Unless noted, calls follow the shape of the dose curve; as a rule, active = well fitted curve in the direction sought with a large enough effect; inconclusive = small, poorly fitted or top-dose-only effect, or another doubt; inactive = no such curve, though single readings can be large; an effect the other way counts as inactive or inconclusive. Unless noted, % is scaled to controls: 0 for no effect and ±100 for the full control effect.

`O=C(Cn1nc(-c2ccco2)ccc1=O)Nc1ccc(Br)cc1` gave Sfp PPTase inh 50µM*, Coupling enz 1 and G9a block 25µM*.
`Cc1ccc(C2=NS(=O)(=O)N(C)C(C(=O)NC(C)c3ccccc3)=C2)cc1` (centres undefined) gave Sfp PPTase inh 16%, Coupling enz 0 and G9a block -1%.
Screening CCOC(=O)c1ccc(S(=O)(=O)N2CCN(C3CCCC3)CC2)cc1 returned Tau fibril FP -2%[2.34 µM], Tau fibril ThT 2%, Sfp PPTase inh 18µM*, Coupling enz 5, Tau fluor counter 14% and G9a block -10%.
For CCCn1c(C(CO)Nc2nc(-c3cccc(Br)c3)cs2)nc2ccccc21 (centres undefined) the results were Sfp PPTase inh -9%, Coupling enz -1 and G9a block 45µM*.
Screening O=[N+]([O-])c1ccc(C2=Nn3c(Cn4nnc5ccccc54)nnc3SC2)cc1 returned Tau fibril FP -16%, Sfp PPTase inh 20µM*, Coupling enz 0 and Tau fluor counter -22%.
For COc1ccc(C(=O)Nc2ccc3nc4c(c(Nc5ccccc5OC)c3c2)CCCC4)c(OC)c1 the results were Tau fibril FP -7%, Tau fibril ThT 18µM*, Tau fluor counter inconclusive and G9a block inconclusive.
Screening Cc1ccc(NC(=O)CN2CCCCCC2)cc1Br returned Tau fibril FP 2%, Tau fibril ThT 5%, Sfp PPTase inh -14%, Coupling enz -4, Tau fluor counter -5% and G9a block 22µM*.
For S=c1nc[nH]c2c1[nH]c1ccccc12 the results were Tau fibril FP 0%, Tau fibril ThT -12%, Sfp PPTase inh -25%, Coupling enz 0, Tau fluor counter -7% and G9a block 3.5µM*.
`Cc1oc(-c2ccc(Cl)cc2)cc1C(=O)NC1CCN(Cc2ccccc2)CC1` gave Tau fibril FP -2%, Tau fibril ThT -7%, Sfp PPTase inh -5%, Coupling enz 0, Tau fluor counter -25% and G9a block -30%.
CCOc1ccc(NS(=O)(=O)c2cccc(C(=O)N(C)Cc3ccco3)c2)cc1 was read as G9a block 7%[2.33 µM].
Screening Cc1ccc(-c2[nH]ncc2/C=N/n2c(COc3ccccc3)nc3ccccc3c2=O)cc1 returned Tau fibril FP 2%, Tau fibril ThT 9%, Sfp PPTase inh 21%, Coupling enz -4, Tau fluor counter 0% and G9a block -2%[59 µM].
Cc1ccc(-n2cc(C(=O)O)c(=O)cc2C)c(C)c1 was read as Tau fibril FP 9%, Tau fibril ThT 11%, Sfp PPTase inh -14%, Coupling enz -1, Tau fluor counter 9% and G9a block 50µM*.
Cc1cccc(C)c1Nc1c(-c2ccc(O)cc2)nc2sccn12 was read as Tau fibril FP 11%, Tau fibril ThT inconclusive, Tau fluor counter inconclusive and G9a block 4µM*.
Screening CC1(C)CC(NC(=O)c2ccc(-c3ccc([N+](=O)[O-])cc3)o2)CC(C)(C)N1 returned Sfp PPTase inh -23% and G9a block 45µM*.
Screening Clc1nnc(Cl)c2c1ncn2Cc1ccccc1 returned Sfp PPTase inh 20%, Coupling enz 1 and G9a block 7%.
Screening O=C(Oc1ccc(C(=S)N2CCOCC2)cc1)c1cccc([N+](=O)[O-])c1 returned Sfp PPTase inh inconclusive, Coupling enz 0 and G9a block 22µM*.
For CC(=O)Nc1ccc(N=Cc2c(O)c(C(=O)Nc3ccccc3)cc3ccccc23)cc1 the results were Tau fibril FP inconclusive, Tau fibril ThT 13µM*, Sfp PPTase inh -30%, Coupling enz -13, Tau fluor counter -26% and G9a block inconclusive.
`CCOCCCNC(=O)C(NC(=O)C1CCC(C)CC1)C(C)C` (centres undefined) gave Tau fibril FP -12%, Tau fibril ThT -5%, Tau fluor counter -18% and G9a block -4%[59 µM].
For COc1ccc(O)c(/C=N/NC(=S)Nc2cccc(S(=O)(=O)N(C)C)c2)c1 the results were Tau fibril FP inconclusive, Tau fibril ThT inconclusive, Sfp PPTase inh -8%, Coupling enz 3, Tau fluor counter inconclusive and G9a block inconclusive.
CC1(C)CC(=O)c2c(oc3c(Cl)cc(NS(=O)(=O)c4ccc(Cl)cc4)cc23)C1 was read as Tau fibril FP -11%, Tau fibril ThT 5%, Tau fluor counter 7% and G9a block 6%[59 µM].
Screening [O-]/[N+](=C\c1ccncc1)c1ccc(Br)cc1 returned Tau fibril FP inconclusive, Tau fibril ThT 32µM*, Sfp PPTase inh inconclusive, Coupling enz -6, Tau fluor counter -25% and G9a block 40µM*.
`Cc1cc(C)n(-c2cc(-n3nc(C)cc3C)ncn2)n1` gave Tau fibril FP 5%, Tau fibril ThT -2%, Sfp PPTase inh -2%, Coupling enz 1, Tau fluor counter 5% and G9a block inconclusive.
Screening O=C(COc1ccc([N+](=O)[O-])cc1)Nc1nnc(-c2cccnc2)s1 returned Tau fibril FP -4%, Tau fibril ThT inconclusive, Sfp PPTase inh -7%, Coupling enz 9, Tau fluor counter -17% and G9a block inconclusive.
CCOC(=O)Cc1csc(NC(=O)c2csc3c2CCCC3)n1 was read as Tau fibril FP -4%, Tau fibril ThT inconclusive, Sfp PPTase inh -17%, Coupling enz -6, Tau fluor counter -23% and G9a block 35µM*.
`CC1=C(C(=O)Nc2ccccc2Br)C2(CCC(C)CC2)OC1=O` (centres undefined) gave Tau fibril FP 1%, Tau fibril ThT -5%, Tau fluor counter -8% and G9a block -21%[59 µM].
Screening Nc1sc(-c2ccccc2)cc1-c1n[nH]c(=S)n1C1CCCCC1 returned Tau fibril FP -5%, Tau fibril ThT inconclusive, Sfp PPTase inh -4%, Coupling enz 0, Tau fluor counter inconclusive and G9a block 4%[59 µM].
Cc1ccc(CNC(=O)CN2C(=O)COc3ccc(S(=O)(=O)Nc4ccccc4)cc32)cc1 was read as Tau fibril FP -10%, Tau fibril ThT 8%, Tau fluor counter inconclusive and G9a block -22%[59 µM].
Screening Cc1cccc(NC(=S)NNc2cccc(Cl)c2)c1 returned Sfp PPTase inh -17%, Coupling enz -1 and G9a block 32µM*.

Compound activity: PubChem, National Center for Advancing Translational Sciences (NCATS)
